Drawing on PubChem BioAssay (EPA / NIEHS), this text covers outcome and AC50 for four molecules.

Holding throughout (settings): mRNA level, 48 h; actives raise or lower the signal
Read-out in test [1]: CFLAR gene, CFLAR (gene 8837)
Nature of the test: LTEA_HepaRG_CFLAR: Life Technologies and Expression Analysis (LTEA) Assay for CFLAR gene using HepaRG (AID 2283455). A digest of the protocol: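 Differentiated HepaRG cells in serum-free induction medium were exposed 48 h in duplicate to eight half-log concentrations up to 100 uM in 0.5% DMSO; mRNA measured by TaqMan qRT-PCR, normalized to ACTB, GAPDH, POLR2A; bidirectional fitting versus DMSO.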

Read-out in test [2]: Forkhead box O1 (FOXO1), FOXO1 (gene 2308)
Nature of the test: LTEA_HepaRG_FOXO1: Life Technologies and Expression Analysis (LTEA) Assay for Forkhead box O1 (FOXO1) using HepaRG (AID 2283456). A digest of the protocol:
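Differentiated HepaRG cells, in serum-free induction medium with 0.5% DMSO, exposed 48 h in duplicate to 8-point half-log series from 100 uM. FOXO1 mRNA measured by TaqMan qRT-PCR, normalized to ACTB, GAPDH, POLR2A; bidirectional fit versus DMSO.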

Read-out in test [3]: growth arrest and DNA damage 45 (GADD45A), GADD45A (gene 1647)
Nature of the test: LTEA_HepaRG_GADD45A: Life Technologies and Expression Analysis (LTEA) Assay for growth arrest and DNA damage 45 (GADD45A) using HepaRG (AID 2283458). A digest of the protocol:
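Differentiated HepaRG cells exposed 48 h in serum-free induction medium to 8 concentrations, top 100 uM in half-log steps, 0.5% DMSO. GADD45A mRNA quantified by qRT-PCR, normalized to ACTB, GAPDH and POLR2A; bidirectional fit versus DMSO.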

Read-out in test [4]: Forkhead box O3 (FOXO3), FOXO3 (gene 2309)
Nature of the test: LTEA_HepaRG_FOXO3: Life Technologies and Expression Analysis (LTEA) Assay for Forkhead box O3 (FOXO3) using HepaRG (AID 2283459). The method in brief:
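Differentiated human HepaRG cells, 48 h post-plating, exposed in duplicate for 48 h in serum-free induction medium; 8-point half-log series from 100 uM in 0.5% DMSO. FOXO3 mRNA by TaqMan qRT-PCR, normalized to ACTB/GAPDH/POLR2A; bidirectional fit versus DMSO.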

Read-out in test [5]: ABC Transporter (ABCB1), ABCB1 (gene 5243)
Nature of the test: LTEA_HepaRG_ABCB1: Life Technologies and Expression Analysis (LTEA) Assay for ABC Transporter (ABCB1) using HepaRG (AID 2283460). A digest of the protocol: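 HepaRG cells exposed in duplicate for 48 h in serum-free induction medium to eight half-log concentrations up to 100 uM in 0.5% DMSO. ABCB1 mRNA quantified by qRT-PCR, normalised to ACTB, GAPDH and POLR2A; fitted bidirectionally versus DMSO.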

Read-out in test [6]: growth arrest and DNA damage 45 (GADD45B), GADD45B (gene 4616)
Nature of the test: LTEA_HepaRG_GADD45B: Life Technologies and Expression Analysis (LTEA) Assay for growth arrest and DNA damage 45 (GADD45B) using HepaRG (AID 2283461). A digest of the protocol: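 Transcript level quantified by Fluidigm TaqMan qRT-PCR with three housekeeping genes for normalization, analyzed for up- or down-regulation against 0.5% DMSO. HepaRG cultures dosed 48 h at eight half-log concentrations up to 100 uM, duplicates.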

Read-out in test [7]: ABC Transporter (ABCC3), ABCC3 (gene 8714)
In words: LTEA_HepaRG_ABCC3: Life Technologies and Expression Analysis (LTEA) Assay for ABC Transporter (ABCC3) using HepaRG (AID 2283462). The method in brief:
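Transcript level by TaqMan qRT-PCR, normalised to three housekeeping genes, fitted in both directions relative to vehicle. Chemicals tested in duplicate at eight half-log concentrations up to 100 uM for 48 h on HepaRG cells (0.5% DMSO).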

Read-out in test [8]: ABC Transporter (ABCB11), ABCB11 (gene 8647)
Nature of the test: LTEA_HepaRG_ABCB11: Life Technologies and Expression Analysis (LTEA) Assay for ABC Transporter (ABCB11) using HepaRG (AID 2283463). A digest of the protocol:
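Differentiated human HepaRG cells in serum-free induction medium, dosed in duplicate for 48 h. Eight-point half-log series from 100 uM in 0.5% DMSO; ABCB11 mRNA by qRT-PCR, normalized to ACTB, GAPDH, POLR2A, fitted bidirectionally versus DMSO.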

Read-out in test [9]: ABC Transporter (ABCC2), ABCC2 (gene 1244)
In words: LTEA_HepaRG_ABCC2: Life Technologies and Expression Analysis (LTEA) Assay for ABC Transporter (ABCC2) using HepaRG (AID 2283464). The method in brief:
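Endpoint is ABCC2 transcript level from qRT-PCR, normalized to three housekeeping genes and fitted bidirectionally relative to DMSO. Human HepaRG cells received test chemical for 48 h at up to 100 uM (8 points, half-log steps, 0.5% DMSO), duplicate wells.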

Read-out in test [10]: ATP-citrate lyase (ACLY), ACLY (gene 47)
In words: LTEA_HepaRG_ACLY: Life Technologies and Expression Analysis (LTEA) Assay for ATP-citrate lyase (ACLY) using HepaRG (AID 2283466). The method in brief: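 Differentiated HepaRG cells exposed 48 h in serum-free induction medium to eight half-log concentrations up to 100 uM in 0.5% DMSO, duplicates. Transcript measured by Fluidigm TaqMan qRT-PCR, normalized to ACTB, GAPDH, POLR2A; bidirectional fit versus DMSO.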

Read-out in test [11]: Peroxisomal acyl-coenzyme A oxidase 1 (ACOX1) gene, ACOX1 (gene 51)
In words: LTEA_HepaRG_ACOX1: Life Technologies and Expression Analysis (LTEA) Assay for Peroxisomal acyl-coenzyme A oxidase 1 (ACOX1) gene using HepaRG (AID 2283467). The method in brief:
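HepaRG cells, plated 48 h then switched to serum-free induction medium, were exposed in duplicate for 48 h to 8-point half-log concentrations up to 100 uM in 0.5% DMSO. ACOX1 mRNA was measured by qRT-PCR, normalized to ACTB/GAPDH/POLR2A, and fitted bidirectionally versus DMSO.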

Read-out in test [12]: Alkaline Phosphatase, Placental (ALPP) gene, ALPP (gene 250)
Nature of the test: LTEA_HepaRG_ALPP: Life Technologies and Expression Analysis (LTEA) Assay for Alkaline Phosphatase, Placental (ALPP) gene using HepaRG (AID 2283468). A digest of the protocol:
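ALPP transcript level, measured by qRT-PCR and normalized to three housekeeping genes (ACTB, GAPDH, POLR2A), after 48 h dosing of differentiated HepaRG in serum-free induction medium. Top concentration 100 uM with half-log dilutions (8 points, 0.5% DMSO, duplicates); bidirectional fitting relative to DMSO.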

Read-out in test [13]: Bcl-2 (BAD) gene, BAD (gene 572)
In words: LTEA_HepaRG_BAD: Life Technologies and Expression Analysis (LTEA) Assay for Bcl-2 (BAD) gene using HepaRG (AID 2283469). A digest of the protocol: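 Differentiated HepaRG cells were exposed in duplicate in 0.5% DMSO for 48 h to eight-point half-log concentrations up to 100 uM. BAD mRNA was measured by Fluidigm TaqMan qRT-PCR, normalized to ACTB, GAPDH and POLR2A, and fitted bidirectionally against DMSO.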

Read-out in test [14]: Bcl-2 (BAX) gene, BAX (gene 581)
In words: LTEA_HepaRG_BAX: Life Technologies and Expression Analysis (LTEA) Assay for Bcl-2 (BAX) gene using HepaRG (AID 2283470). A digest of the protocol:
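Differentiated HepaRG cells exposed 48 h in serum-free induction medium, eight half-log concentrations from 100 uM, in duplicate, 0.5% DMSO vehicle. BAX mRNA by TaqMan qRT-PCR, normalised to ACTB, GAPDH and POLR2A.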

Read-out in test [15]: adenosine kinase (ADK) gene, ADK (gene 132)
In words: LTEA_HepaRG_ADK: Life Technologies and Expression Analysis (LTEA) Assay for adenosine kinase (ADK) gene using HepaRG (AID 2283471). The method in brief:
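ADK expression quantified by qRT-PCR, normalised to three housekeeping genes, after 48 h exposure of HepaRG cells to eight concentrations (top 100 uM, half-log steps, duplicate, 0.5% DMSO). Up- or down-regulation fitted relative to vehicle.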

Read-out in test [16]: Alpha-fetoprotein (AFP) gene, AFP (gene 174)
Nature of the test: LTEA_HepaRG_AFP: Life Technologies and Expression Analysis (LTEA) Assay for Alpha-fetoprotein (AFP) gene using HepaRG (AID 2283472). A digest of the protocol:
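Differentiated human HepaRG cells exposed 48 h in serum-free induction medium, 8-point half-log series from 100 uM in 0.5% DMSO, duplicate. AFP mRNA by qRT-PCR, normalized to ACTB, GAPDH, POLR2A; bidirectional fit vs DMSO.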

Read-out in the next test: BCL2L11 (gene 10018)
Nature of the test: LTEA_HepaRG_BCL2L11: Life Technologies and Expression Analysis (LTEA) Assay for Bcl-2 (BCL2L11) gene using HepaRG (AID 2283473). The method in brief:
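BCL2L11 transcript levels are measured by Fluidigm qRT-PCR, normalized to three housekeeping genes. HepaRG cultures were plated 48 h, then treated 48 h with test chemical (top 100 uM, half-log, 0.5% DMSO vehicle); curves were fitted bidirectionally against DMSO.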

Read-out in test [17]: Apolipoprotein A-V (APOA5) gene, APOA5 (gene 116519)
In words: LTEA_HepaRG_APOA5: Life Technologies and Expression Analysis (LTEA) Assay for Apolipoprotein A-V (APOA5) gene using HepaRG (AID 2283474). The method in brief:
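APOA5 transcript levels were quantified by qRT-PCR, normalized to three housekeeping genes, after 48 h chemical treatment of HepaRG cells (8 points, 100 uM maximum, half-log steps, 0.5% DMSO). Curves fitted in both directions against vehicle.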

Read-out in test [18]: Broad substrate specificity ATP-binding cassette transporter ABCG2 (Homo sapiens) (UniProt Q9UNQ0)
Nature of the test: LTEA_HepaRG_ABCG2: Life Technologies and Expression Analysis (LTEA) Assay for ABC Transporter (ABCG2) using HepaRG (AID 2283465). The method in brief: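 Differentiated HepaRG cells were exposed for 48 h in serum-free induction medium to 8 half-log concentrations, top 100 uM, in 0.5% DMSO. ABCG2 mRNA was measured by qRT-PCR, normalized to ACTB, GAPDH and POLR2A, with bidirectional fitting versus DMSO.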

Activity calls are given as the source filed them. Rule for the calls: active = hit-call score of the fitted dose curve at least 0.9, where 1 is the maximum; inactive = score below 0.9.

Broad substrate specificity ATP-binding cassette transporter ABCG2 (Homo sapiens), sequence (Q9UNQ0 whole entry, looked up): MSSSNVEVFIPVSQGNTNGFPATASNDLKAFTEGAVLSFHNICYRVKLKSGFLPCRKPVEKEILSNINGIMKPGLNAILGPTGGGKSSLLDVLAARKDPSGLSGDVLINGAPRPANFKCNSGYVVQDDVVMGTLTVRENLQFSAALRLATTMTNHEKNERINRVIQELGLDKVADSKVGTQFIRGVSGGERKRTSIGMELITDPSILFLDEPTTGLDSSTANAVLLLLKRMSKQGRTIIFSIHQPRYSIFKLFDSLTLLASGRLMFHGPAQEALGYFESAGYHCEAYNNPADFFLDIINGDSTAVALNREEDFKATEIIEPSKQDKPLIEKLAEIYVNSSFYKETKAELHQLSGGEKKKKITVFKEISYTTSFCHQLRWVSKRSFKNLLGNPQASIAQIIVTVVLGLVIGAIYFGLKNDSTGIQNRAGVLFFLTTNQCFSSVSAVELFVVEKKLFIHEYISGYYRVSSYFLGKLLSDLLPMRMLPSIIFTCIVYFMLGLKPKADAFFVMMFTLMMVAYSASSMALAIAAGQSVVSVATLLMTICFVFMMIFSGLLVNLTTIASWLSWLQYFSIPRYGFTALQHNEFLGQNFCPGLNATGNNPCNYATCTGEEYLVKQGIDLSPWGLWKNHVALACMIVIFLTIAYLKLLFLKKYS

On to `c1ccc2ccccc2c1`, for which the call in test [1], in [2], in test [3], in [4], in [5] and in test [6] was inactive. Besides, the outcome in [7], in [8], in test [9], in test [10], in test [11] and in test [12] was inactive. The outcome (in test [13]; in [14]; in test [15]; in test [16]; with BCL2L11 (gene 10018); in test [17]) was inactive.

For `O=C1CCC(C2CCCCC2)CC1`, the molecule was called inactive in [1], in test [2], in [3], in test [4], in [5] and in [6]. For the same molecule, the outcome in test [7], in [8], in test [9], in [10], in test [11] and in [12] was inactive. Besides, the result (in [13]; in [14]; in [16]; with BCL2L11 (gene 10018); in test [17]) was inactive.

Regarding `CC(=O)N1CCN(c2ccc(OC[C@H]3CO[C@](Cn4ccnc4)(c4ccc(Cl)cc4Cl)O3)cc2)CC1`, the AC50 (commonly the concentration at which the activity in the assay is half-maximal) in test [1] is 74.2 µM (active); in test [2], 33.4 µM (active); in test [3], 12.5 µM (active); in [4], 77.6 µM (active); in test [7], 91.8 µM (active); in [9], 31.1 µM (active). Also, the AC50 was 4.05 µM (active) in test [18]; 1.23 µM (active) in test [10]; 18.1 µM (active) in test [11]; 11.8 µM (active) in test [14]; 19.1 µM (active) in test [16]; 17.8 µM (active) in test [17]. Moreover, the result (in test [6]; in [13]; in the test with BCL2L11 (gene 10018)) was inactive.

With `CC/C(=C(/CC)c1ccc(O)cc1)c1ccc(O)cc1`, the AC50 in test [1] is 50 µM (active); in [2], 74.8 µM (active); in test [4], 76.9 µM (active); in [5], 82.2 µM (active); in test [6] it was 68.8 µM (active); in test [9], 78 µM (active). Besides, the AC50 in [10] was 50 µM (active); in [11] it was 93.1 µM (active); with BCL2L11 (gene 10018) it was 88.8 µM (active); in test [17] it was 50 µM (active). Moreover, the molecule was classed as inactive in test [3], in test [7], in test [8], in test [12], in test [13] and in test [14]. Moreover, in [16], the molecule was classed as inactive.
